ELG1 genotoxic = induces genotoxicity in HEK293T cells with luciferase-tagged ELG1. HEK293T ELG1-luciferase reporter, luminescence, 16 h. Potency, µM (series often up to 46 µM), usual class: activators. 330,000 compounds, 1.3% hits. AID 504466; further: nearly all actives have a fitted effect of over 60% in size
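ELG1-luciferase HEK293T cells, 2,000/well; compound pinned in; 16 hr, 37 °C, 5% CO2; ONE-Glo, 30 min RT; luminescence on CCD imager.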
SMN2 splice enh = increases expression of the SMN2 splice variant | HEK293 SMN2-luciferase splicing reporter, luminescence, 30-36 h | Potency, µM (series often up to 46.1 µM), usual class: activators | 210,000 compounds, 2.8% hits | AID 1458; further: nearly all actives have a fitted effect of over 55% in size
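HEK293 cells carry an SMN2 […]–luciferase reporter in which exon 7 inclusion puts luciferase in frame. Cells were plated 10-12 h before compound addition, then incubated 30-36 h at 37C. ONE-Glo luminescence was read; sodium butyrate at 4.5 mM final served as control.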
Luc counter = counter-screen: inhibitors of Kinase-Glo firefly luciferase; Q27757; 200,000 compounds, 0.28% hits; Potency, µM (top dose mostly 38.3 µM), most hits filed as inhibitors; Kinase-Glo luciferase, ATP luminescence, 8 min; further: nearly all actives have a fitted effect of over 60% in size
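Substrate mix (final 50 mM imidazole pH 7.2, 50 mM KCl, 7 mM MgCl2, 10 uM ATP, 0.01% Tween 20, 0.05% BSA) plus pin-tool compound, then Kinase-Glo detection mix; 8 min ambient, luminescence read.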
NPC1 prom act = NPC1 promoter activation; AID 485313; Potency, µM (top dose mostly 9.22 µM), actives largely listed as activators; Huh7 NPC1 promoter luciferase reporter, 24 h; 320,000 compounds, 2.4% hits; further: nearly all actives have a fitted effect of over 60% in size
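Luminescence read-out of NPC1 promoter-driven luciferase in stably transfected Huh7 cells; compounds delivered in DMSO and left 24 h at 37C, 5% CO2, qHTS titration format.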
FLuc counter = inhibits or activates purified firefly luciferase, miR-21 counter-screen; AID 588342; purified FLuc, Km substrates, luminescence inhibition; 360,000 compounds, 6.9% hits; Potency, µM (doses to about 57.5 µM), usual class: inhibitors; P08659; further: nearly all actives have a fitted effect of over 55% in size
Target sequence (P08659 whole entry, looked up): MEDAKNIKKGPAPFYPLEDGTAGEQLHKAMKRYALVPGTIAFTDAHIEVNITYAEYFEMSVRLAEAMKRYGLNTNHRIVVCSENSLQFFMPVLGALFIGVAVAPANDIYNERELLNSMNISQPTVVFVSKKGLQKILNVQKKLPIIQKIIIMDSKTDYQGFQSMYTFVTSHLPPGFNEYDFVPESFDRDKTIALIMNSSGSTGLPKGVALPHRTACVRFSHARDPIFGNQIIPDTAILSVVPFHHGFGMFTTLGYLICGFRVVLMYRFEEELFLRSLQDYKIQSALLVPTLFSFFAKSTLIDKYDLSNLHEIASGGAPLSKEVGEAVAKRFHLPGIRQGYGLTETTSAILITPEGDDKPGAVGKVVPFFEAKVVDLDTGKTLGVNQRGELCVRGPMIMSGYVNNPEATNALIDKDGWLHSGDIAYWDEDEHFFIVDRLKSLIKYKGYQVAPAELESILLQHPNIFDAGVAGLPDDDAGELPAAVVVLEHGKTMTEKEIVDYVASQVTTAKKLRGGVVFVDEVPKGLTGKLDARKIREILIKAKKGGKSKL
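Purified P. pyralis luciferase, 10 nM final, with Km-level 10 uM D-luciferin and 10 uM ATP in 50 mM Tris acetate pH 7.5, 10 mM Mg acetate, 0.01% Tween-20, 0.05% BSA; 6-point qHTS titration about 60 µM downward; luminescence read.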
Rab9 promoter act = activators of Rab9 promoter; Huh7 Rab9 promoter-luciferase reporter, luminescence, 24 h; Potency, µM (top dose mostly 9.22 µM), hits mostly activators; 320,000 compounds, 2.8% hits; AID 485297; further: nearly all actives have a fitted effect of over 60% in size
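Cells were plated at 1500 per well in reduced-serum medium with 10% FBS and left 2 h. Compound in DMSO was then added for 24 h at 37 °C. Reporter signal was read by luminescence after 10 min with luciferase detection reagent.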
Hits are given with their value; n = inactive; u = inconclusive; x = no result given. Rows were chosen to be rich in hits. Some 7.3% of all compounds tested hit in one or more screens of this group. The call rests on the fitted dose curve; in most records, active means well fitted curve in the direction sought with a large enough effect; inconclusive means small, poorly fitted or top-dose-only effect, or another doubt; inactive means no such curve, though single readings can be large; an effect the other way counts as inactive or inconclusive.

SMILES | ELG1 genotoxic | SMN2 splice enh | Luc counter | NPC1 prom act | FLuc counter | Rab9 promoter act
CC(C)NC(=O)CCCOc1ccc(Cl)cc1Cl | u | n | n | n | u | n
Cc1cc(C(=O)Nc2ccccc2)oc1C | u | 20µM | 12.6µM | u | 12µM | 2.82µM
CCc1nnc(NC(=O)c2ccc3ccccc3n2)s1 | n | 2.8µM | u | u | 13µM | 2.5µM
O=C(c1ccc2ccccc2c1)N1CCN(Cc2ccccc2)CC1 | n | x | x | u | 21µM | n
CC(=O)c1ccc(NC(=O)c2nc(-c3ccccc3)n(-c3ccc(C)cc3)n2)cc1 | x | x | x | x | 15µM | x
Cc1c(Cl)cccc1Nc1ncccc1C(=O)O | n | x | x | n | u | n
COc1cccc(CNc2nc(-c3cccnc3)nc3ccccc23)c1 | n | n | n | n | n | n
O=c1cc(-c2ccccc2)nc2nc(-c3ccco3)[nH]n12 | u | u | n | n | 3.4µM | n
Cc1cc(=O)n2[nH]c(SCc3ccccc3)nc2n1 | n | n | n | n | u | n
CC(=O)c1cccc(NC(=O)c2nc3ccccc3nc2N2CCCCC2)c1 | x | x | x | x | n | x
c1ccc(N2OCC3Cn4c(nc5ccccc54)C32)cc1 (configuration not stated) | n | x | x | n | 19µM | n
CCOc1ccc(-n2c(=O)c3c(C)c(C)sc3n(CC(=O)N3CCC(C)CC3)c2=O)cc1 | x | n | x | x | n | x
CC(=O)NC(=S)Nc1sc2c(c1C#N)CCCCC2 | 2.06µM | x | x | 2.51µM | 1.51µM | 1.41µM
CCCCNc1nc2c(S(=O)(=O)c3ccc(C)cc3)nnn2c2ccsc12 | x | x | x | x | n | x
O=C(Nc1nccs1)c1ccc(Br)cc1 | u | x | x | 2.5µM | 9.5µM | 2.2µM
Cn1cc(C(=O)N/N=C/c2ccc(Br)c([N+](=O)[O-])c2)c2ccccc21 | u | x | x | n | n | n
O=C(COc1ccccc1Cl)N(Cc1cccc(F)c1)C1CCS(=O)(=O)C1 (configuration not stated) | x | n | x | x | n | x
O=C(O)Cc1sc(Nc2ccc(C(=O)O)cc2)nc1-c1ccccc1 | x | n | x | x | u | x
Cc1ccc(C)c(S(=O)(=O)c2nnn3c2nc(N2CCCCC2)c2sccc23)c1 | x | x | x | x | n | x
N#Cc1c(NC(=O)c2cccc(S(=O)(=O)Nc3ccc(C(=O)O)cc3)c2)sc2c1CCCC2 | n | x | x | n | 19µM | n
O=C(NCCCN1CCOCC1)c1ccc(Cc2nc3ccccc3[nH]2)cc1 | x | x | n | x | x | x
CCc1ccc(Nc2nnc(SC3CCOC3=O)s2)cc1 (configuration not stated) | n | n | n | n | 21µM | n
O=C(N/N=C/C(Br)=C\c1ccccc1)c1cccs1 | u | x | x | 2.2µM | 2.1µM | 1.6µM
O=c1oc2ccccc2n1CCCOc1ccccc1Cl | x | 20µM | x | x | 12µM | x
CC(=O)Nc1ccc(OC[C@@H](O)CNC(C)C)cc1 | x | n | n | x | x | x
SMILES | ELG1 genotoxic | SMN2 splice enh | Luc counter | NPC1 prom act | FLuc counter | Rab9 promoter act
O=C(Nc1cccc(-c2cc3ccccc3oc2=O)c1)c1ccc(Br)o1 | n | n | n | n | n | n
O=c1c2ccccc2nc(N/N=C/c2ccc(O)cc2)n1O | n | n | 11µM | n | 2.4µM | n
Cc1cccc(Nc2nc3ccccc3s2)c1C | 6.5µM | 10µM | n | 3.2µM | 2.4µM | 2.5µM
O=Nc1c(-c2c(O)[nH]c3cc(Br)ccc23)[nH]c2ccccc12 | u | 16µM | n | 2.9µM | 9.5µM | 3.7µM
COc1ccc(/C=N/NC(=S)Nc2ccccc2)cc1 | u | 10µM | n | u | 11µM | 4µM
O=C(O)c1ccc(Nc2cnc3ccccc3n2)cc1 | u | n | n | u | 13µM | 2.8µM
COc1cccc(NC(=O)CC(=O)c2ccccc2)c1 | u | x | x | 3.5µM | 17µM | 2.8µM
CN(C)CCN(C(=O)c1ccc2c(c1)CCCC2)c1nc2c(F)cccc2s1 | u | x | x | n | 11µM | n
COc1cc(/C=c2\s/c(=C\C(=O)C(C)(C)C)[nH]c2=O)cc(OC)c1OC | n | n | n | n | n | n
CCCCCc1ccc(-c2ccc(OC)cc2)nc1 | n | x | n | n | u | n
COc1ccccc1N1Cc2ccc(OC)c(OC)c2C1=O | n | x | x | n | n | n
Cc1ccc2nc3c(cc2c1)c(NC(=O)c1ccccn1)nn3CC(C)C | n | n | n | n | u | n

Compound activity as filed in PubChem BioAssay.
